Drawing on PubChem BioAssay AID1851 (National Center for Advancing Translational Sciences (NCATS), 2009), this text covers AC50 and activity, negative = inhibition for 54 compounds.

Hit rate of the full screen: of about 16,000 compounds, about 4,000 (25%) were called active. Inconclusive results (about 26%) are left out. Calls follow the shape of the dose curve; as a rule, active = well fitted curve in the direction sought with a large enough effect; inconclusive = small, poorly fitted or top-dose-only effect, or effect the other way; inactive = no such curve, though single readings can be large or run the other way. Not all results are given here.
% is scaled to controls: 0 for no effect and ±100 for the full control effect.

In this assay the target is Cytochrome P450 2C9 (Homo sapiens) (UniProt P11712). The assay can be described thus: Cytochrome panel assay with activity outcomes. Conditions: recombinant CYP, pro-luciferin dealkylation, luminescence, p450-cyp2c9; series mostly up to 57.1 µM.
Cytochrome P450 2C9 (Homo sapiens), sequence (P11712 whole entry, looked up): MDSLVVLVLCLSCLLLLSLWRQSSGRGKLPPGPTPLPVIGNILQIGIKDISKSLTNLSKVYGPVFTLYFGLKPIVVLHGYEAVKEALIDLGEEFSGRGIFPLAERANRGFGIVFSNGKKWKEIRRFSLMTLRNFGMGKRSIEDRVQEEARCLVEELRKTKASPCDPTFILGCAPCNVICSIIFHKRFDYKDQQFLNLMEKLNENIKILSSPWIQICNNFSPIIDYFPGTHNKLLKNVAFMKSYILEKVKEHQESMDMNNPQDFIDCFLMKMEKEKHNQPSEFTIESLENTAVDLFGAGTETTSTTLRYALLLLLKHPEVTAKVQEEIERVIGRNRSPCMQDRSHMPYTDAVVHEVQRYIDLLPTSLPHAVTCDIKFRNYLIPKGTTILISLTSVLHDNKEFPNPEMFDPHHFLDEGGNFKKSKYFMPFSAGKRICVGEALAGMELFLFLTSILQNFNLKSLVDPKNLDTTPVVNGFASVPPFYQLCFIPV
Consider `CCCN(CCC)C(=S)NC(=O)c1ccc(Cl)cc1Cl`, for which the AC50 is 3.55 µM (active).
As for `O=C(O)[C@@H](O)[C@@H](O)[C@H](O)[C@H](O)CO`, the activity, negative = inhibition is 0.915% [at 11.4 µM] (inactive).
Regarding `Cn1c(=O)c2c(nc(NCCNc3nc4c(c(=O)n(C)c(=O)n4C)n3C)n2C)n(C)c1=O`, the activity, negative = inhibition is 3.94% [at 11.4 µM] (inactive).
With `O=C(CSCC(=O)OCn1nnc2ccccc2c1=O)Nc1ccc(Cl)cc1`, the AC50 was 12.6 µM (active).
Still for that read-out and setting: for `COc1cc(/C=N/NC(=O)c2cccs2)ccc1OCc1ccccc1` the value was 2.24 µM (active).
For the compound `Cc1ccccc1-c1ccc2ncnc(N3CCN(C)CC3)c2c1`, the activity, negative = inhibition is 20.6% [at 2.29 µM] (inactive).
`N[C@@H](CO)C(=O)NNCc1ccc(O)c(O)c1O`: the AC50 result is “inactive”.
On the same count and under the same terms, the entry for `O=C(Nc1ccc(Cl)c(Cl)c1)N1CCC(N2CCCCC2)CC1` is “inactive”.
Take `O=C1c2ccccc2C(=O)c2c1ccc(C(=O)O)c2-c1ccc2ccccc2c1`: the AC50 is 1.58 µM (active).
Same read-out and setting: the entry for `CCC/C=C(\CCC)C(NC(=O)c1ccc(C(F)(F)F)cc1)c1ccc(C(F)(F)F)cc1` (centres undefined) is “inactive”; for `CCCCCOc1ccc(OC(=O)c2ccncc2)cc1` it is 2.82 µM (active).
In the case of `CCOC(=O)n1c(=O)n(Cc2ccccc2Cl)c2ccccc21`, the AC50 is 8.91 µM (active).
In the case of `O=C(O)c1cc(C(=O)C(=O)c2cc(C(=O)O)c(O)c3ccccc23)c2ccccc2c1O`, the AC50 is 0.316 µM (active).
In the case of `CCOC(=O)c1[nH]c2ccc(OC)cc2c1NC(=O)c1ccc2c(c1)OCO2`, the AC50 is 14.1 µM (active).
Turning to `COc1ccc(CNc2ccnc(-c3cccnc3)n2)c(OC)c1`, the activity, negative = inhibition is 8.69% [at 2.29 µM] (inactive).
Consider `CC(C)(C(=O)c1cccnc1)c1cccnc1`, for which the activity, negative = inhibition was -1.97% [at 25.6 µM] (inactive).
Still for that read-out and setting: the figure for `CCOc1ccccc1Nc1ccc(N)cc1S(=O)(=O)O` is -6.23% [at 11.4 µM] (inactive).
In the case of `CN1CCN(c2ncc3ncc(=O)n(CCc4ccccc4)c3n2)CC1`, the AC50 result was “inactive”.
Take `CC(C)N=c1cc2n(-c3ccc(Cl)cc3)c3ccccc3nc-2cc1Nc1ccc(Cl)cc1`: the activity, negative = inhibition was -15.2% [at 25.6 µM] (inactive).
With `CCc1cc2c(=O)c(-c3nc4ccccc4n3C)c(C)oc2c(CN(CC)CC)c1O`, the AC50 was 14.1 µM (active).
Regarding `Cc1nc2c(c(-c3ccccc3)c1C#N)C(=O)c1ccccc1-2`, the AC50 is 0.447 µM (active).
On to `Nc1nc(-c2cccc([N+](=O)[O-])c2)cc(-c2cc(-c3cccc([N+](=O)[O-])c3)nc(N)n2)n1`, for which the activity, negative = inhibition was 20.9% [at 11.4 µM] (inactive).
The same measure, in the same setting: for `CN(C)C(=O)c1ccc(-c2nc(NCc3cccs3)c3ccccc3n2)cc1` the value was -26.2% [at 2.29 µM] (inactive).
As to `O=S(=O)(c1ccccc1)N1CCC2(CC1)CN(C(c1ccccc1)c1ccccc1)C2`, the AC50 is 1 µM (active).
For the compound `Cc1cccc(CNc2cc(-c3ccccc3Cl)ncn2)c1`, the activity, negative = inhibition was 4.64% [at 2.29 µM] (inactive).
In the case of `COCCNc1ncnc2ccc(-c3ccccc3CN(C)C)cc12`, the activity, negative = inhibition was 25.7% [at 2.29 µM] (inactive).
Take `COc1cccc(Cn2c(=O)c(-c3ccc(Cl)cc3)nc3cnc(N4CCN(C)CC4)nc32)c1`: the AC50 entry was “inactive”.
Consider `O=C(CSc1nnc(-c2ccc(Cl)cc2Cl)n1C1CCCCC1)NC1CCS(=O)(=O)C1` (centres undefined), for which the AC50 entry is “inactive”.
Turning to `Cc1ccc(NC(=O)C2(NC(=O)c3cccc(N4C(=O)CSC4c4ccccc4)c3)CCCCC2)cc1` (centres undefined), the AC50 was 1.41 µM (active).
Turning to `O=c1c(-c2cccc(F)c2)nc2cncnc2n1Cc1ccccc1Cl`, the AC50 is 7.94 µM (active).
On the same count and under the same terms, the entry for `O=C(/C=C/c1ccc2ccccc2c1)c1ccoc1` is “inactive”; for `COc1ccc(NC(=O)N2CCCC3(CCN(C(=O)c4csnn4)CC3)C2)cc1` it is “inactive”; for `CCC(=O)c1ccc2c(c1)N(CCCN(C)C)c1ccccc1S2` it is “inactive”.
Turning to `CC(=O)Nc1c(C(=O)N2CCOCC2)cnn1-c1ccc(C)c(C)c1`, the AC50 result is “inactive”.
Regarding `O=C1c2cccnc2C(=O)N1Cc1ccc(F)cc1`, the AC50 result is “inactive”.
Take `CC(C)NC[C@H](O)c1ccc(NS(C)(=O)=O)cc1`: the AC50 result is “inactive”.
Same read-out and setting: for `O=[N+]([O-])c1ccccc1/C=N/n1c(COc2ccccc2)n[nH]c1=S` the value was 3.55 µM (active); for `CC[C@@]12CCCN3CCc4c(n(c5ccccc45)[C@](O)(C(=O)OC)C1)[C@H]32`, “inactive”.
As to `c1ccc2c(-n3ccnc3)nc(-c3ccoc3)nc2c1`, the activity, negative = inhibition was -6.66% [at 2.29 µM] (inactive).
With `CN(Cc1ccco1)c1ccnc(-c2ccccc2C(F)(F)F)n1`, the activity, negative = inhibition was -4.94% [at 2.29 µM] (inactive).
As for `CCCn1nnnc1-c1cc(Cl)cc(Cl)c1`, the AC50 result is “inactive”.
On to `CC(C)(C)N1C(=O)[C@@H]2[C@H]3C(=CC[C@H]2C1=O)C(=O)[C@H]1O[C@H]1[C@H]3O`, for which the activity, negative = inhibition was 4.81% [at 11.4 µM] (inactive).
Consider `C/C(CCC(=O)OC[C@@H]1O[C@H](C#Cc2ccccc2)C=C[C@@H]1Oc1ccc(C)cc1)=N/OC[C@@H](C)[C@H](OCc1ccccc1)C(C)C`, for which the activity, negative = inhibition is 12.5% [at 11.4 µM] (inactive).
With `C[C@H](CN(C)C)C(O)(c1ccccc1)c1ccccc1`, the activity, negative = inhibition was -5.45% [at 11.4 µM] (inactive).
`Cn1cccc1C(=O)N1CCC[C@@]2(CCN(Cc3ccc(C#N)cc3)C2)C1`: the AC50 entry is “inactive”.
Consider `Oc1ccccc1-c1nnc(-c2ccc(C(F)(F)F)cc2)o1`, for which the AC50 result is “inactive”.
On to `CS(=O)(=O)N1CCC[C@@]2(CCN(c3ncccn3)C2)C1`, for which the AC50 result was “inactive”.
On the same count and under the same terms, for `CC(/C=N\NC(=O)Cn1c(C)nc2ccccc21)=C\c1ccccc1` the value was 2.82 µM (active); for `CCNc1ncc2nc(CCc3ccccc3)c(=O)n(Cc3ccc(F)cc3)c2n1`, “inactive”; for `CC(C)N=C(N)/N=C(\N)Nc1ccc(Cl)cc1`, “inactive”.
Regarding `C=CCn1c(SCC(=O)Nc2c(C)n(C)n(-c3ccccc3)c2=O)nc2sc(C)c(-c3ccccc3)c2c1=O`, the AC50 was 14.1 µM (active).
Turning to `COC(=O)CCC(=O)NNC(=O)c1ccc(Br)cc1`, the AC50 result is “inactive”.
Still for that read-out and setting: for `CCNc1ncc2ncc(=O)n(Cc3ccc(F)cc3)c2n1` the value was 20 µM (active); for `CC(C)Cc1nnc(NC(=O)c2ccc([N+](=O)[O-])cc2)s1`, “inactive”.

A word on the AC50: it is the concentration at which the activity in the assay is half-maximal.
